Reference: PubChem BioAssay (Tox21)
Records with an inconclusive call do not appear. The source made the active and inactive calls. Unless noted, the call rests on the fitted dose curve. Where a SMILES comes first, the peptide text is derived from it.

Key:
[1] = qHTS assay to identify small molecule antagonists of the estrogen receptor beta (ER-beta) signaling pathway - cell viability counter screen (AID 1259382; active means well fitted curve in the direction sought with a large enough effect in the repeat runs; an effect the other way counts as inactive or inconclusive;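 further: HEK293T cells carrying ER-beta-UAS-bla reporter stimulated with estradiol; series mostly up to about 92 µM; nearly all actives have a fitted effect of over 55% in size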)
Procedure, shortened: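 CellTiter-Glo ATP luminescence measured after the LiveBLAzer read in the same wells; ER-beta-UAS-bla HEK293T cells, 16 hr compound treatment with 1nM 17-beta-estradiol agonist at 37C, 5% CO2.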

[2] = target: Estrogen receptor (Homo sapiens) (UniProt P03372); assay: qHTS assay to identify small molecule agonists of the estrogen receptor alpha (ER-alpha) signaling pathway in the presence of an antagonist (AID 1259383); further: nearly all actives have a fitted effect of over 15% in size; further: potency means the concentration at half of the fitted maximal effect; on activation: top concentration of the series differs between compounds
Chain of Estrogen receptor (Homo sapiens) (P03372 whole entry, looked up): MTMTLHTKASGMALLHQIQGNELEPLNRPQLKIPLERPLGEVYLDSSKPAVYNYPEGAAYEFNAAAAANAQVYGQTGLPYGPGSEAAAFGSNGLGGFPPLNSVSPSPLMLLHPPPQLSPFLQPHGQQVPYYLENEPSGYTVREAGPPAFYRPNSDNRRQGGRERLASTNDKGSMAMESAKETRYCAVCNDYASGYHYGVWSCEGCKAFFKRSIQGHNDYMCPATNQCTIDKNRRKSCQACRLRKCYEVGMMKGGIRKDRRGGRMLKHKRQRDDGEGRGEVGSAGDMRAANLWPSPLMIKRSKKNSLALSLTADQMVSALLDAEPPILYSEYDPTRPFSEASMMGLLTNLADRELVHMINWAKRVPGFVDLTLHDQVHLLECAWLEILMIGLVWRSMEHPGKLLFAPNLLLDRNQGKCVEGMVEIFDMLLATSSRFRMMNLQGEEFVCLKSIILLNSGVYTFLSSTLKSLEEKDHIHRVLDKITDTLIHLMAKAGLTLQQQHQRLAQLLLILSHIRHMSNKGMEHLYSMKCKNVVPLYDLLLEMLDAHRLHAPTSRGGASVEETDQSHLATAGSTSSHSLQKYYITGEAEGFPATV
Procedure, shortened: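 Luminescent ERE-luciferase reporter, VM7Luc4E2 cells (endogenous ER-alpha); 10.0nM ICI-182,780 final; 15-point compound titration; 22hr at 37C; ONE-Glo, 30min RT.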

[3] = qHTS assay to identify small molecule agonists or antagonists of the thyroid stimulating hormone receptor (TSHR) signaling pathway - wild type cell line counter screen (AID 1259384)
Procedure, shortened: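 Wild-type Hek293 cells, 800/well, 18 h at 37C, then compound with Ro20-1724 for 30 min RT. cAMP by HTRF (cAMP-d2/anti-cAMP cryptate), 1 h RT, fluorescence read. 15 concentrations, triplicates.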

[4] = target: Thyrotropin receptor (Homo sapiens) (UniProt P16473); assay: qHTS assay to identify small molecule antagonists of the thyroid stimulating hormone receptor (TSHR) signaling pathway (AID 1259385); further: nearly all actives have a fitted effect of over 20% in size
Chain of Thyrotropin receptor (Homo sapiens) (P16473 whole entry, looked up): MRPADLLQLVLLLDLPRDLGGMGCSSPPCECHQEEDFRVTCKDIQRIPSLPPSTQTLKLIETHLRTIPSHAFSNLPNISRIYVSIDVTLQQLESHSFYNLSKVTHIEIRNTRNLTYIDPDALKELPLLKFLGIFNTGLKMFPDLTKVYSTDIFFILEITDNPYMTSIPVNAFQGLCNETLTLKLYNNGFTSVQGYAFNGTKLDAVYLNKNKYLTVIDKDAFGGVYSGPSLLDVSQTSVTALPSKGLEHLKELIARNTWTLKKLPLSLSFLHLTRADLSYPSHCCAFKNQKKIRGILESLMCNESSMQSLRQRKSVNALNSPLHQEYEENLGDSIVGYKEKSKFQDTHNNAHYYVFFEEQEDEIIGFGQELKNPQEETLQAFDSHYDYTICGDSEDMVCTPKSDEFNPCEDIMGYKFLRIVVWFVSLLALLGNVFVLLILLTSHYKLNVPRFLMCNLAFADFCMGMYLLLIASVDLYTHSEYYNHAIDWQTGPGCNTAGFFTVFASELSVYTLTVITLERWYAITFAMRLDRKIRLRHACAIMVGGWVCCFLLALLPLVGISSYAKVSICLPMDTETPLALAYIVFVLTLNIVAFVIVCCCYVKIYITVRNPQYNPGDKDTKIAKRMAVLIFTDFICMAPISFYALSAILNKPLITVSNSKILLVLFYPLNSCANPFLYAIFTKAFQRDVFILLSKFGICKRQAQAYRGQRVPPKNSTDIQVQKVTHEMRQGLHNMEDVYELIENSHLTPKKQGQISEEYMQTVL
Procedure, shortened: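 TSHR-HEK293 cells (800/well) plated 18 h, then compounds with Ro20-1724 and TSH at 1.5 ng/mL final, 30 min at room temperature. cAMP quantified by HTRF (cAMP-d2/anti-cAMP-cryptate, 1 h); 15 concentrations in triplicate.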

[5] = qHTS assay to identify small molecule agonists of the estrogen receptor alpha (ER-alpha) signaling pathway in the presence of an antagonist - cell viability counter screen (AID 1259386; active means well fitted curve in the direction sought with a large enough effect in the repeat runs; an effect the other way counts as inactive or inconclusive;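 further: series mostly up to about 92 µM; cells exposed to compounds for 22 h at 37 °C before the viability read; nearly all actives have a fitted effect of over 30% in size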)
Procedure, shortened: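 Using estrogen-depleted VM7Luc4E2 cells, the 15-concentration compound series was applied together with 10.0nM ICI-182,780 and incubated 22hr at 37C/5% CO2. Cell viability was then scored by CellTiter-Fluor.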

[6] = target: Progesterone receptor (Homo sapiens) (UniProt P06401); assay: qHTS assay to identify small molecule agonists of the progesterone receptor (PR) signaling pathway (AID 1346784); further: nearly all actives have a fitted effect of over 30% in size
Chain of Progesterone receptor (Homo sapiens) (P06401 whole entry, looked up): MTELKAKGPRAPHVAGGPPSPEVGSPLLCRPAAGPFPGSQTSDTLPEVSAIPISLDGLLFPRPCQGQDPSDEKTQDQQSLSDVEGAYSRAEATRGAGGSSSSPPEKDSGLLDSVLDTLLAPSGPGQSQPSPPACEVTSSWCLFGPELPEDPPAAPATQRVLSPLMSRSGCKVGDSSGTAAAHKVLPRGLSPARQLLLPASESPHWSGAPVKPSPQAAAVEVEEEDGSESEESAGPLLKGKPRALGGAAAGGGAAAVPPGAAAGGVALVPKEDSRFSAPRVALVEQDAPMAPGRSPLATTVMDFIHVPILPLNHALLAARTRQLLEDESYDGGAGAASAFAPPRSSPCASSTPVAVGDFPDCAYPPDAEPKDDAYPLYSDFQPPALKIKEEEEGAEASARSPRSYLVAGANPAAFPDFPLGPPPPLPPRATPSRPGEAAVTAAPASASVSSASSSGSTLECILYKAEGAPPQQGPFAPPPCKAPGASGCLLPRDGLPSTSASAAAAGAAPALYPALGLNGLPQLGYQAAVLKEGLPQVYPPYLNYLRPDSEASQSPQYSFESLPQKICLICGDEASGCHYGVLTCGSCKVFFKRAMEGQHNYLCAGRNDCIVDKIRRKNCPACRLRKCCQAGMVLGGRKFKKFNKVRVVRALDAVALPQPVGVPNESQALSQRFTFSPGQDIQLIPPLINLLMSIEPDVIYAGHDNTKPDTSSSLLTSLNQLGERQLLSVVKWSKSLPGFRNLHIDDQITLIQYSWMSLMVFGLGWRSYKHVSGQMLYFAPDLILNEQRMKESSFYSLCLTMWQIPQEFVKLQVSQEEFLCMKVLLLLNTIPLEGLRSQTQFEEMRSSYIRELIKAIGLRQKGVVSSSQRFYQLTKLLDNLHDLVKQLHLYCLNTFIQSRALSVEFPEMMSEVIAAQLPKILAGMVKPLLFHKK
Procedure, shortened: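 Seed PR-UAS-bla HEK 293T cells (2% charcoal-stripped FBS), incubate 6 hr at 37C; add compounds in DMSO, 16 hr at 37C; add LiveBLAzer B/G substrate, 2 hr RT; read fluorescence intensity.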

[7] = target: Progesterone receptor (Homo sapiens) (UniProt P06401); assay: qHTS assay to identify small molecule antagonists of the progesterone receptor (PR) signaling pathway (AID 1346795; active means well fitted inhibition curve with a large enough effect in the signal ratio in the repeat runs, not every such curve was filed as active; the % refers to the signal ratio; further: potency means the concentration at half of the fitted maximal effect)
Procedure, shortened: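 Screening used a GripTite HEK293T line with PR-responsive UAS-beta-lactamase. Cells were challenged with compound in the presence of 1 nM R5020 final for 16 hr at 37C; B/G FRET substrate, 2 hr room temperature, fluorescence.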

[8] = qHTS assay to identify small molecule antagonists of the progesterone receptor (PR) signaling pathway - cell viability counter screen (AID 1346798; active means well fitted curve in the direction sought with a large enough effect in the repeat runs; an effect the other way counts as inactive or inconclusive; further: series mostly up to about 92 µM; nearly all actives have a fitted effect of over 50% in size)
Procedure, shortened: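 Measures cytotoxicity in parallel with the PR antagonist reporter read: HEK293T PR-UAS-bla cells get compound and R5020 for 16 hr, and remaining viable cells are quantified by CellTiter-Glo luminescence.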

[9] = qHTS assay to identify small molecule agonists of the progesterone receptor (PR) signaling pathway - cell viability counter screen (AID 1346799); further: nearly all actives have a fitted effect of over 45% in size
Procedure, shortened: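 Using the same plates as the PR reporter screen, HEK293T PR-UAS-bla cells received compounds for 16 hr at 37C and were then lysed with CellTiter-Glo; luminescence was read 30 min later at room temperature.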

[10] = target: Androgen receptor (Homo sapiens) (UniProt P10275); assay: qHTS assay to identify small molecule agonists of the androgen receptor (AR) signaling pathway in the presence of an antagonist (AID 1259381); further: nearly all actives have a fitted effect of over 15% in size
Chain of Androgen receptor (Homo sapiens) (P10275 whole entry, looked up): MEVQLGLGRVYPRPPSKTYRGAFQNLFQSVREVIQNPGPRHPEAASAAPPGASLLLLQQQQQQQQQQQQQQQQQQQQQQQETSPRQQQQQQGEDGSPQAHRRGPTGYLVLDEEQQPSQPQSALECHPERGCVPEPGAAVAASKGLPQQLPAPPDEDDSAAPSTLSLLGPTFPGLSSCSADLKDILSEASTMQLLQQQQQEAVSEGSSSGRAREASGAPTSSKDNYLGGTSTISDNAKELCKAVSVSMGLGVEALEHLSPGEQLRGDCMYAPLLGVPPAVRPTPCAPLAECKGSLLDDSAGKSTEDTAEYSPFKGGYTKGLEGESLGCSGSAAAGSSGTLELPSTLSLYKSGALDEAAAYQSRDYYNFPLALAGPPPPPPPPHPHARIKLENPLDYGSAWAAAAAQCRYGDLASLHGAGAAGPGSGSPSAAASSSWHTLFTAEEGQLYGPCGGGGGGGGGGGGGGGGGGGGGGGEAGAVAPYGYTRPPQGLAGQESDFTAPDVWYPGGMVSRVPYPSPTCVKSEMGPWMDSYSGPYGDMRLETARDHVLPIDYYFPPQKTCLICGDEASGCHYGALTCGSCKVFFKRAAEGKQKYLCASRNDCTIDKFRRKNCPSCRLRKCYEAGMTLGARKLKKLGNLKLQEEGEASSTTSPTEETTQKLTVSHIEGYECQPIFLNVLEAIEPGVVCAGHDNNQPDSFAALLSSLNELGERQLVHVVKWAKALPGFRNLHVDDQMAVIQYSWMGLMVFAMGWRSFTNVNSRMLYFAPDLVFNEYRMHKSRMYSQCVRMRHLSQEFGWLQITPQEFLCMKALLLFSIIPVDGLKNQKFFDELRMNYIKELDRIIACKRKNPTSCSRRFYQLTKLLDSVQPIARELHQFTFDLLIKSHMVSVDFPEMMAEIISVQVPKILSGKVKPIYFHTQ
Procedure, shortened: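 Plated MDA-kb2 cells (3,000/well) were pre-incubated 5hr, given nilutamide (3.0uM final) or buffer, then dosed with compounds in DMSO at 15 concentrations. Luciferase activity was quantified by luminescence after 16hr at 37C.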
On the % scale 0 is the no-effect control and ±100 the full control effect.

C/C(=C1\CCOC(=O)S1)N(C=O)Cc1cnc(C)nc1N
inactive: outcome [1] | Potency [2] | outcome [3] | outcome [4] | outcome [5] | Potency [6] | Potency [7] | outcome [8] | outcome [9]

C/C(CC(C)C)=N\O
inactive: outcome [1] | Potency [2] | outcome [3] | outcome [4] | outcome [5] | Potency [6] | Potency [7] | outcome [8] | outcome [9]

O=C1NC(c2ccccc2)(c2ccccc2)C(=O)N1COP(=O)(O)O
inactive: outcome [10] | outcome [1] | outcome [3] | outcome [4] | outcome [5] | Potency [6] | outcome [8] | outcome [9]

C[C@H]1[C@@H](c2ccccc2)NC(=O)N1C
inactive: outcome [1] | Potency [2] | outcome [3] | outcome [4] | outcome [5] | Potency [6] | Potency [7] | outcome [8] | outcome [9]

COc1nc(N)nc2nc[nH]c12
inactive: outcome [1] | Potency [2] | outcome [3] | outcome [4] | outcome [5] | Potency [6] | Potency [7] | outcome [8] | outcome [9]

CCC(C(=O)OCCN1CCOC(c2ccccc2)C1C)c1ccccc1 (stereo not given)
inactive: outcome [1] | Potency [2] | outcome [3] | outcome [4] | outcome [5] | Potency [6]
active: Potency [7] 23.7 µM

[O]=[Mo](=[O])=[O]
inactive: activity change, negative = cytotoxicity [1] -3.58% [at 19 µM] | activation [2] -1.83% [at 19 µM] | cAMP activity change [3] -1.05% [at 18.9 µM] | activity change, negative = inhibition [4] 4.59% [at 19 µM] | activity change, negative = cytotoxicity [5] -0.317% [at 19 µM] | activation [6] 1.92% [at 19 µM] | activity change, negative = inhibition [7] 2.07% [at 18.9 µM] | activity change, negative = cytotoxicity [8] 2.8% [at 18.9 µM] | activity change, negative = cytotoxicity [9] 7.88% [at 19 µM]

CC(=O)O[C@H]1C[C@@H]2CC[C@@]1(C)C2(C)C
inactive: outcome [10] | outcome [1] | outcome [3] | outcome [4] | outcome [5] | Potency [7] | outcome [8] | outcome [9]

CC(=O)C1C(=O)C=C(C)OC1=O (stereo not given)
inactive: outcome [1] | Potency [2] | outcome [3] | outcome [4] | outcome [5] | Potency [6] | Potency [7] | outcome [8] | outcome [9]

CCCCOC(=O)C(C)O (stereo not given)
inactive: outcome [1] | Potency [2] | outcome [3] | outcome [4] | outcome [5] | Potency [6] | Potency [7] | outcome [8] | outcome [9]

Fc1ccccc1
inactive: outcome [1] | Potency [2] | outcome [3] | outcome [4] | outcome [5] | Potency [6] | Potency [7] | outcome [8] | outcome [9]

CC(Oc1cc(Cl)ccc1Cl)C(=O)O (stereo not given)
inactive: outcome [10] | outcome [1] | outcome [5] | Potency [6] | Potency [7] | outcome [8] | outcome [9]

CC/C=C\CCOC(=O)c1ccccc1O
inactive: outcome [1] | Potency [2] | outcome [3] | outcome [4] | outcome [5] | Potency [6] | Potency [7] | outcome [8] | outcome [9]

CCCCC1CCC(O)CC1 (stereo not given)
inactive: outcome [10] | outcome [1] | outcome [5] | Potency [6] | outcome [8] | outcome [9]

CC(C)[C@H]1CC[C@H](C)C[C@@H]1O
inactive: outcome [10] | outcome [1] | outcome [3] | outcome [4] | outcome [5] | Potency [6] | outcome [8] | outcome [9]

CC(=O)O[C@@H]1CC2CCC1(C)C2(C)C (stereo not given in full)
inactive: outcome [10] | outcome [1] | outcome [3] | outcome [4] | outcome [5] | Potency [6] | outcome [8] | outcome [9]

CC(=O)CC(=O)Nc1ccc(C)cc1C
inactive: outcome [10] | outcome [1] | outcome [3] | outcome [4] | outcome [5] | Potency [6] | outcome [8] | outcome [9]

CC(C)c1ccc(C=O)cc1
inactive: outcome [1] | Potency [2] | outcome [3] | outcome [4] | outcome [5] | Potency [6] | Potency [7] | outcome [8] | outcome [9]

CC(=O)N[C@@H](CO)C(=O)N[C@@H](CC(=O)O)C(=O)N[C@@H](CCCCN)C(=O)N1CCC[C@H]1C(=O)O (Ac-SDKP-OH)
inactive: outcome [10] | outcome [1] | outcome [5] | Potency [6] | Potency [7] | outcome [8] | outcome [9]

CCCCCCCCCCCCCCCCCCOCCO
inactive: activity change, negative = cytotoxicity [1] 4.32% [at 19 µM] | activation [2] -1.02% [at 19 µM] | cAMP activity change [3] -0.284% [at 18.9 µM] | activity change, negative = inhibition [4] -0.175% [at 19 µM] | activity change, negative = cytotoxicity [5] 0.983% [at 19 µM] | activation [6] 3.24% [at 19 µM]

CC(=O)c1cc(C)oc1C
inactive: outcome [10] | outcome [1] | outcome [5] | Potency [7] | outcome [8] | outcome [9]

Cc1ccc2c(c1)C(=O)c1ccccc1C2=O
inactive: outcome [1] | outcome [3] | outcome [4] | outcome [5] | Potency [6] | Potency [7]
active: Potency [2] 3.84 µM

CC1(C)[C@H]2CC[C@](C)(C2)[C@H]1O
inactive: outcome [1] | Potency [2] | outcome [3] | outcome [4] | outcome [5] | Potency [6] | Potency [7] | outcome [8] | outcome [9]

CC1(C)Cc2cccc(N)c2O1
inactive: outcome [1] | Potency [2] | outcome [3] | outcome [4] | outcome [5] | Potency [6] | Potency [7] | outcome [8] | outcome [9]

COC(=O)CCCCC(=O)O
inactive: outcome [1] | Potency [2] | outcome [3] | outcome [4] | outcome [5] | Potency [6] | Potency [7] | outcome [8] | outcome [9]

CCNC(=O)NCc1cccc(Cl)c1
inactive: outcome [1] | Potency [2] | outcome [3] | outcome [4] | outcome [5] | Potency [6] | Potency [7] | outcome [8] | outcome [9]

CC(CO)(CO)CO
inactive: outcome [1] | Potency [2] | outcome [3] | outcome [4] | outcome [5] | Potency [6] | Potency [7] | outcome [8] | outcome [9]

Cc1ccc(N)cc1S(=O)(=O)O
inactive: outcome [1] | Potency [2] | outcome [3] | outcome [4] | outcome [5] | Potency [6] | Potency [7] | outcome [8] | outcome [9]
